Data published in PubChem BioAssay AID1159580 (chemical genetic matrix, 2015).
Values joined by “and” are separate entries in the source; they are usually repeats but may differ in a detail not shown here. Identical values can stand only once. Screen size: about 5,500 compounds; about 2,000 (36%) were called active. Not shown: some 18% with an inconclusive outcome. Rule as the data show it: active = normalized growth mostly below about 0.91 (no sharp cut-off); inconclusive = no clear call, values can overlap the other calls; inactive = mostly above about 0.92. The list shows a part of the results.

Assay: chemical genetic growth profiling, strain panel (AID 1159580);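 also: tested at 20 µM; growth read once vehicle control cultures reached saturation at 30 °C; 1 = growth at the plate median or of vehicle wells; lower values mean less growth of the strain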
Conditions: S. cerevisiae deletion strains, growth OD

Measured: normalized growth

CC1(C)C=Cc2cc3ccc(=O)oc3cc2O1
inactive: locus YAL013W, strain DEP1, stronger effect = lower value 0.986 | locus YAL021C, strain ccr4, stronger effect = lower value 0.987 | locus YAL026C, strain drs2, stronger effect = lower value 0.963 | locus YAL030W, strain snc1, stronger effect = lower value 0.934 | locus YBL061C, strain skt5, stronger effect = lower value 0.972 | locus YBR021W, strain FUR4, stronger effect = lower value 0.95 | locus YBR171W, strain sec66, stronger effect = lower value 0.945 | locus YBR229C, strain ROT2, stronger effect = lower value 0.995 | locus YBR231C, strain swc5, stronger effect = lower value 0.958 | locus YBR279W, strain paf1, stronger effect = lower value 0.973 | locus YCL029C, strain bik1, stronger effect = lower value 0.967 | locus YCR088W, strain abp1, stronger effect = lower value 0.927 | locus YDL005C, strain med2, stronger effect = lower value 0.96 | locus YDL035C, strain GPR1, stronger effect = lower value 0.984 | locus YDL040C, strain nat1, stronger effect = lower value 0.962 | locus YDL074C, strain BRE1, stronger effect = lower value 0.919 | locus YDL101C, strain DUN1, stronger effect = lower value 0.987 | locus YDL134C, strain PPH21, stronger effect = lower value 0.947 | locus YDL185W, strain tfp1, stronger effect = lower value 0.975 | locus YDL192W, strain arf1, stronger effect = lower value 0.958 | locus YDR069C, strain doa4, stronger effect = lower value 0.958 | locus YDR101C, strain arx1, stronger effect = lower value 0.93 | locus YDR137W, strain rgp1, stronger effect = lower value 0.849 | locus YDR159W, strain sac3, stronger effect = lower value 0.959 | locus YDR162C, strain NBP2, stronger effect = lower value 0.976 | locus YDR195W, strain ref2 1.07 | locus YDR297W, strain sur2, stronger effect = lower value 0.965 | locus YDR318W, strain mcm21, stronger effect = lower value 0.935 | locus YDR334W, strain swr1, stronger effect = lower value 0.943 | locus YDR335W, strain msn5, stronger effect = lower value 0.919 | locus YDR388W, stronger effect = lower value 0.971 | locus YEL003W, strain gim4, stronger effect = lower value 0.951 | locus YEL037C, strain rad23, stronger effect = lower value 0.95 | locus YEL061C, strain CIN8 (second series), stronger effect = lower value 0.931 | locus YEL061C, strain CIN8, stronger effect = lower value 0.993 | locus YER016W, strain bim1, stronger effect = lower value 0.965 | locus YER110C, stronger effect = lower value 0.96 | locus YER111C, strain swi4, stronger effect = lower value 0.958 | locus YER155C, strain BEM2, stronger effect = lower value 0.973 | locus YER167W, strain BCK2, stronger effect = lower value 0.952 | locus YFR010W, strain ubp6, stronger effect = lower value 0.951 | locus YGL078C, strain dbp3, stronger effect = lower value 0.968 | locus YGL167C, strain pmr1, stronger effect = lower value 0.953 | locus YGL173C, strain kem1, stronger effect = lower value 0.949 | locus YGL227W, strain vid30, stronger effect = lower value 0.934 | locus YGL248W, strain PDE1, stronger effect = lower value 0.941 | locus YGL253W, strain hxk2, stronger effect = lower value 0.971 | locus YGR078C, strain PAC10, stronger effect = lower value 0.944 | locus YGR135W, strain pre9, stronger effect = lower value 0.907 | locus YGR252W, strain gcn5, stronger effect = lower value 0.818 | locus YHR013C, strain ard1, stronger effect = lower value 0.865 | locus YHR027C, strain rpn1, stronger effect = lower value 0.953 | locus YHR079C, strain IRE1 (second series), stronger effect = lower value 0.962 | locus YHR094C, strain hxt1, stronger effect = lower value 0.964 | locus YHR129C, strain ARP1, stronger effect = lower value 0.978 | locus YHR200W, strain rpn10, stronger effect = lower value 0.954 | locus YIL066C, strain RNR3, stronger effect = lower value 0.993 | locus YIL073C, strain SPO22, stronger effect = lower value 0.908 | locus YIL125W, strain kgd1, stronger effect = lower value 0.935 | locus YIR030C, strain dcg1, stronger effect = lower value 0.962 | locus YJL092W, strain hpr5, stronger effect = lower value 0.921 | locus YJL095W, strain BCK1 (second series), stronger effect = lower value 0.96 | locus YJL115W, strain asf1, stronger effect = lower value 0.921 | locus YJL134W, strain LCB3, stronger effect = lower value 0.991 | locus YJL154C, strain vps35, stronger effect = lower value 0.933 | locus YJL168C, strain set2, stronger effect = lower value 0.976 | locus YJL187C, strain SWE1 (second series), stronger effect = lower value 0.959 | locus YJL187C, strain SWE1, stronger effect = lower value 0.968 | locus YJR043C, strain POL32, stronger effect = lower value 0.972
active: locus YBR009C, strain hhf1, stronger effect = lower value 0.875 | locus YBR023C, strain chs3, stronger effect = lower value 0.912 | locus YCL011C, strain gbp2, stronger effect = lower value 0.865 | locus YCL016C, strain dcc1, stronger effect = lower value 0.891 | locus YCL069W, strain vba3, stronger effect = lower value 0.915 | locus YDR001C, strain nth1, stronger effect = lower value 0.906 | locus YDR392W, strain spt3, stronger effect = lower value 0.58 | locus YDR502C, strain sam2, stronger effect = lower value 0.914 | locus YER015W, strain faa2, stronger effect = lower value 0.919 | locus YER155C, strain BEM2 (second series), stronger effect = lower value 0.565 | locus YGL086W, strain mad1, stronger effect = lower value 0.916 | locus YGL240W, strain doc1, stronger effect = lower value 0.863 | locus YHR079C, strain IRE1, stronger effect = lower value 0.818 | locus YHR142W, strain chs7, stronger effect = lower value 0.834 | locus YJL129C, strain trk1, stronger effect = lower value 0.778 | locus YJL164C, strain tpk1, stronger effect = lower value 0.9 | locus YJL166W, strain qcr8, stronger effect = lower value 0.896
0.901 (inactive) and 0.867 (active): locus YJL095W, strain BCK1, stronger effect = lower value
0.984 (inactive) and 0.846 (active): locus YHR030C, strain SLT2, stronger effect = lower value
